Assay outcomes as filed in PubChem BioAssay.
This is a sample that favours compounds with a hit; in the whole collection about 19% have one here.
TDP1 cell noCPT: qHTS for Inhibitors of human tyrosyl-DNA phosphodiesterase 1 (TDP1): qHTS in cells in absence of CPT. DT40 Tdp1-/- hTDP1 cells, no CPT, ATP luminescence, 48 h. 420,000 compounds, 15% hits. Potency, µM (highest dose often 46.2 µM), inactives show at the highest dose activity change, negative = growth inhibition, actives largely listed as inhibitors; note: potency is the fitted concentration of half-maximal effect; nearly all actives have a fitted effect of over 55% in size
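Camptothecin absent (DMSO only). Human TDP1-complemented DT40 knockout cells, 400 cells/well, 37 °C for minimum 48 hr; ATP measured via CellTiter-Glo, 30 min dark incubation, luminescence.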
DT40 TDP1 CPT: qHTS for Inhibitors of human tyrosyl-DNA phosphodiesterase 1 (TDP1): qHTS in cells in presence of CPT; chicken DT40 Tdp1-/-;hTDP1 cells + 20 nM CPT, ATP luminescence, 48 h; Potency, µM (top dose mostly 46.2 µM), inactives show at the top dose activity change, negative = growth inhibition, hits mostly inhibitors; 420,000 compounds, 12% hits; note: potency is the fitted concentration of half-maximal effect; nearly all actives have a fitted effect of over 55% in size
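Chicken DT40 Tdp1-/- cells complemented with human TDP1, 400 cells/well, exposed to compounds plus 20 nM camptothecin for at least 48 h at 37 C; viability read as ATP content by CellTiter-Glo luminescence.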
HT1080 IDH1KD tx: qHTS for induction of synthetic lethality in tumor cells producing 2HG: qHTS for the HT-1080-IDH1KD cell line; HT-1080 IDH1 knockdown viability, ATP luminescence, 48 h; Potency, µM (series often up to 46.1 µM), inactives show top-dose activity, negative = toxicity, most hits filed as cytotoxic; 360,000 compounds, 2% hits; AID 686971, 2013;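 note: potency is the fitted concentration of half-maximal effect; 0% = DMSO wells and -100% = cell-free medium wells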
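After a 2 h attachment period, IDH1KD HT-1080 cells took pin-transferred compound for 48 h at 37 °C; ATP-based luminescence after 10 min room-temperature reagent incubation reported viability.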
IL1B secr inh: qHTS for Inhibitors of Inflammasome Signaling: IL-1-beta AlphaLISA Primary Screen; THP-1 LPS/ATP IL-1B secretion, AlphaLISA, 16 h; active compounds read low; AID 743279, 2014; 360,000 compounds, 4.7% hits; activity change, % at 57.5 µM; in the data active = activity change below about -50%; inconclusive = mostly about -30% to -49%
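THP-1 cells pretreated 1 hr with compounds (up to 57.5 uM final), then stimulated with LPS (250 ng/mL final) plus ATP (1.25 mM final); secreted IL-1B measured by AlphaLISA after 16 hr, decreased signal indicating inhibition.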
HT1080NT lethal: qHTS for induction of synthetic lethality in tumor cells producing 2HG: qHTS for the HT-1080-NT fibrosarcoma cell line | HT-1080-NT fibrosarcoma viability, CellTiter-Glo ATP luminescence, 48 h | Potency, µM (titrated, usually from 46.1 µM), inactives show at the highest dose activity, negative = less viability, most hits filed as cytotoxic | 360,000 compounds, 1.6% hits | AID 686970, 2013;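 note: NT is the 2HG producing partner of a matched IDH1 knockdown line; potency is the fitted concentration of half-maximal effect; 0% = DMSO-treated cells and -100% = media-only wells without cells; nearly all actives have a fitted effect of over 55% in size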
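HT-1080-NT fibrosarcoma cells (2HG-overproducing), 750 cells/well in RPMI with 5% FBS, dosed after 2 h and incubated 48 h at 37C. CellTiter-Glo luminescence normalized to DMSO and no-cell wells; concentration-response curves fitted and classed.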
Numbers without * were called inactive. Unless noted, calls come from the whole dose curve; as a rule, active = well fitted curve in the direction sought with a large enough effect; inconclusive = small, poorly fitted or top-dose-only effect, or another doubt; inactive = no such curve, though single readings can be large; an effect the other way counts as inactive or inconclusive. Unless noted, % is set by controls: 0 for no effect and ±100 for the full control effect.

What do the screens show for `Cn1c(CN2CCCCC2)nc2cc(NS(=O)(=O)c3ccc(F)cc3)ccc21`?
TDP1 cell noCPT: inconclusive; DT40 TDP1 CPT: -16%; HT1080 IDH1KD tx: 6%; IL1B secr inh: -2; HT1080NT lethal: 4%

What do the screens show for `CC(C)(C)OC(=O)N1CCC(c2c(C(=O)O)cnn2-c2ccc(Cl)cc2)CC1`?
TDP1 cell noCPT: -15%; DT40 TDP1 CPT: -12%; HT1080 IDH1KD tx: -1%; IL1B secr inh: 25; HT1080NT lethal: 1%

How did COc1ccc(/C=C/c2ccccn2)cc1 do in these assays?
TDP1 cell noCPT: -103%; DT40 TDP1 CPT: inconclusive

How did O=C(CN(Cc1ccccc1F)C(=O)c1csnn1)NCc1ccc2c(c1)OCO2 do in these assays?
TDP1 cell noCPT: -24%; DT40 TDP1 CPT: 2%; HT1080 IDH1KD tx: 2%; IL1B secr inh: 3; HT1080NT lethal: 9%

How did CC1=C(C(=O)N(C(C)C)C(C)C)CC(CC(=O)NCCCN(C)C)C(=O)N1CCCN1CCCC1=O (stereo unspecified) do in these assays?
TDP1 cell noCPT: 3%; DT40 TDP1 CPT: -5%; HT1080 IDH1KD tx: 18%; IL1B secr inh: 20; HT1080NT lethal: 20%

How did CC1CCN(S(=O)(=O)c2cnc(Cl)c(Br)c2)CC1 do in these assays?
TDP1 cell noCPT: -24%; DT40 TDP1 CPT: -16%; HT1080 IDH1KD tx: 14%; IL1B secr inh: -65*; HT1080NT lethal: 2%

What do the screens show for `N/C(=N\S(=O)(=O)c1cc(C(F)(F)F)cc(C(F)(F)F)c1)c1ccc(Cl)cc1`?
TDP1 cell noCPT: 21µM*; DT40 TDP1 CPT: 18µM*; HT1080 IDH1KD tx: inconclusive; IL1B secr inh: -1; HT1080NT lethal: inconclusive

How did Cn1ccc(C(=O)NCC2CCC3(CCN(Cc4cc(F)cc(F)c4)CC3)O2)n1 (stereo unspecified) do in these assays?
TDP1 cell noCPT: -22%; DT40 TDP1 CPT: -8%

How did COc1ccc(-c2[nH]ncc2/C=C(\C#N)C(=O)NC2CC2)cc1 do in these assays?
TDP1 cell noCPT: inconclusive; DT40 TDP1 CPT: inconclusive; HT1080 IDH1KD tx: 7%; IL1B secr inh: -21; HT1080NT lethal: 1%

What do the screens show for `CCN1CC=C2C(C#N)=C(N)C(C#N)(C#N)C(c3cc(Cl)ccc3Cl)C2C1` (stereo unspecified)?
TDP1 cell noCPT: 23µM*; DT40 TDP1 CPT: 18µM*; HT1080 IDH1KD tx: inconclusive; IL1B secr inh: -8; HT1080NT lethal: -13%

Results for Cc1ccc(S(=O)(=O)C(C#N)c2nc3ccccc3nc2N2CCCC2)cc1 (stereo unspecified) ?
TDP1 cell noCPT: inconclusive; DT40 TDP1 CPT: -29%; HT1080 IDH1KD tx: 0%; IL1B secr inh: 7; HT1080NT lethal: -3%

Results for CCc1nnc2c(NCCc3ccc(OC)c(OC)c3)nc3ccccc3n12 ?
TDP1 cell noCPT: 16µM*; DT40 TDP1 CPT: inconclusive; HT1080 IDH1KD tx: 21%; IL1B secr inh: -4; HT1080NT lethal: inconclusive

Results for O=C(NCc1ccccc1)C(=O)NCC(c1ccco1)N1CCN(c2ccccc2F)CC1 (stereo unspecified) ?
TDP1 cell noCPT: 10%; DT40 TDP1 CPT: -2%; HT1080 IDH1KD tx: 10%; IL1B secr inh: 6; HT1080NT lethal: 14%

What do the screens show for `CC(=O)c1c(C)[nH]c(C(=O)Nc2nccs2)c1C`?
TDP1 cell noCPT: 13µM*; DT40 TDP1 CPT: 12µM*; HT1080 IDH1KD tx: inconclusive; IL1B secr inh: 20; HT1080NT lethal: -23%

Results for CCOC(=O)c1cc2c(ccc3nc(C)c(C)c32)[nH]c1C ?
TDP1 cell noCPT: -19%; DT40 TDP1 CPT: -15%; HT1080 IDH1KD tx: -7%; IL1B secr inh: 0; HT1080NT lethal: -9%

What do the screens show for `COC(=O)c1[nH]c2ccc(C)cc2c1NC(=O)CN1CCN(c2ccccc2)CC1`?
TDP1 cell noCPT: 23µM*; DT40 TDP1 CPT: 16µM*; HT1080 IDH1KD tx: -23%; IL1B secr inh: -23; HT1080NT lethal: -27%

What do the screens show for `C[C@@H]1O[C@@H](OCCC(=O)O)[C@H](O)C[C@H]1O`?
TDP1 cell noCPT: -12%; DT40 TDP1 CPT: -13%; HT1080 IDH1KD tx: -6%; IL1B secr inh: 8; HT1080NT lethal: -2%

How did CCN(CC)CCN(C(=O)c1ccc(C(=O)c2ccccc2)cc1)c1nc2cc3c(cc2s1)OCO3 do in these assays?
TDP1 cell noCPT: inconclusive; DT40 TDP1 CPT: inconclusive; HT1080 IDH1KD tx: -6%; IL1B secr inh: -55*; HT1080NT lethal: -12%

What do the screens show for `CC(=O)N1c2ccc(S(=O)(=O)NCCC(=O)NC3CCCC(C)C3C)cc2CC1C` (stereo unspecified)?
TDP1 cell noCPT: inconclusive; DT40 TDP1 CPT: -45%; HT1080 IDH1KD tx: -1%; IL1B secr inh: -52*; HT1080NT lethal: -1%

How did COc1cc2nc(Cl)nc(NC3CCN(C)CC3)c2cc1OC do in these assays?
TDP1 cell noCPT: inconclusive; DT40 TDP1 CPT: 11µM*; HT1080 IDH1KD tx: 13%; HT1080NT lethal: 3%

Results for CN(C)CCCN(C(=O)c1ccc(C(=O)c2ccccc2)cc1)c1nc2cc3c(cc2s1)OCO3 ?
TDP1 cell noCPT: 23µM*; DT40 TDP1 CPT: 16µM*; HT1080 IDH1KD tx: inconclusive; IL1B secr inh: -68*; HT1080NT lethal: inconclusive

What do the screens show for `COc1ccccc1NC(=O)Cn1nnc(C(=O)NCc2cccs2)c1N`?
TDP1 cell noCPT: 0.46µM*; DT40 TDP1 CPT: 0.58µM*; HT1080 IDH1KD tx: 2.1µM*; IL1B secr inh: 37; HT1080NT lethal: 2.3µM*

How did Cc1ccccc1CN1C(=O)c2ccccc2Sc2ccc(C(=O)NCc3cccs3)cc21 do in these assays?
TDP1 cell noCPT: 23µM*; DT40 TDP1 CPT: 23µM*

Results for CC/C(=N/NC(=O)CNc1ccc(Cl)cc1C)c1ccccc1 ?
TDP1 cell noCPT: -3%; DT40 TDP1 CPT: 8%; HT1080 IDH1KD tx: 11%; IL1B secr inh: 11; HT1080NT lethal: 8%

Results for CCC(=O)c1ccc(OCC(=O)NCCC2=CCCCC2)c(OC)c1 ?
TDP1 cell noCPT: inconclusive; DT40 TDP1 CPT: inconclusive; HT1080 IDH1KD tx: 0%; IL1B secr inh: 7; HT1080NT lethal: 9%
